Screening data as filed in PubChem.
In the library only some 3% were active in any assay of this set; here they are far more common.
HIF-2a inh: inhibitors of HIF-2a; 786-0 RCC cells HIF-2a reporter, luciferase luminescence, overnight; inhibition, % at 18.8 µM; 360,000 compounds, 0.72% hits;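 active = inhibition of the luminescence signal of 40% or more relative to plate controls, in a single-dose primary screen at 18.75 µM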
Peg3 promoter: inhibitors of Peg3 promoter; HeLa PEG-Prom luciferase reporter, luminescence, overnight; inhibition, % at 20 µM; 360,000 compounds, 1.7% hits; AID 588405;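 active = inhibition of at least 50% at 20 µM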
CF NFkB inh: blocks PAF-induced NF-kB reporter in cystic fibrosis cells. KKLEB NF-kB-GFP reporter, GFP fluorescence overnight. inhibition, % at 5 µM. 360,000 compounds, 0.86% hits;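 active = at least 50% inhibition at 5 µM, scaled per plate between neutral and stimulator controls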;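 note: PAF is a Pseudomonas aeruginosa culture filtrate used as stimulus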
EBV LMP1 NFkB: inhibitors of Epstein-Barr LMP1-induced NF-kappaB reporter; LMP1-induced NF-kappaB luciferase reporter cells, luminescence; inhibition, % at 12.5 µM; 350,000 compounds, 0.69% hits; AID 504558; in the data active = inhibition above about 41%
KKLEB cytotox: CF airway cell cytotoxicity counter-screen. KKLEB CF airway cells viability, ATPlite luminescence, overnight; stronger effect = lower value; cells stimulated with P. aeruginosa culture filtrate. activity change (cytotoxicity), % at 5 µM. 360,000 compounds, 0.36% hits;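 active = corrected activity change at or below -50% at 5 µM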
MITF TRPM1 inh: reduces MITF-dependent TRPM1 promoter luciferase signal | SK-MEL-5 TRPM1 promoter luciferase, 24 h | inhibition, % at 12.5 µM | 330,000 compounds, 0.83% hits;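 active = mean inhibition across replicates of 60% or more, whatever share of single replicates reaches that level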
Of the large screens only hits and unclear results are named; the others gave an inactive call; ! = repeats disagree.

CC(=O)N(C)C1=Nc2ccc(Cl)cc2C(c2ccccc2)=[N+]([O-])C1	EBV LMP1 NFkB 70
Cc1nc2ccccc2n1C1CCN(Cc2nnnn2CCc2ccccc2)CC1	EBV LMP1 NFkB 47
CCOC(=O)C1(c2ccccc2)CCN(CCC(=O)Nc2cccc(Br)c2)CC1	Peg3 promoter 59
CC1=CC(C)CC(C)OC(=O)CC(c2ccc(O)cc2)NC(=O)C(Cc2c(Br)[nH]c3ccccc23)N(C)C(=O)C(C)NC(=O)C(C)C1 (stereo not given)	Peg3 promoter 76, CF NFkB inh 91, KKLEB cytotox -81, MITF TRPM1 inh 81
Cc1cccc(N2C(=O)NC(=O)/C(=C\C=C\c3ccco3)C2=O)c1	CF NFkB inh 88, MITF TRPM1 inh 98
C#CC[N+]1(C)[C@@H]2CC[C@H]1CC(OC(=O)C(CO)c1ccccc1)C2 (stereo not given in full)	none
COc1c(C)cc(C(=O)C2CCCN(Cc3ccccn3)C2)cc1C (stereo not given)	none
CCCNC(=O)Cn1cnc2sc(C(=O)N3CCC4(CC3)OCCO4)c(C)c2c1=O	none
Cc1ccc(N2C(=O)NC(=O)/C(=C\C=C\c3ccco3)C2=O)cc1	HIF-2a inh 42, CF NFkB inh 52, MITF TRPM1 inh 102
CC12CCC(O)CC1CCC1C2CCC2(C)C(C3=CC(=O)OC3)C(O)CC12O (stereo not given)	Peg3 promoter 94, CF NFkB inh 71
CC(C)(O)/C=C/C(=O)C(C)(O)C1C(O)CC2(C)C3CC=C4C(C=C(O)C(=O)C4(C)C)C3(C)C(=O)CC12C (stereo not given)	HIF-2a inh 91, Peg3 promoter 99, CF NFkB inh 86, EBV LMP1 NFkB 45, KKLEB cytotox -62 (no result: MITF TRPM1 inh)
CNC(=O)Oc1ccc(-c2cn3cc(C)ccc3n2)cc1	EBV LMP1 NFkB 64
O=C(CCCc1ccc(N(CCCl)CCCl)cc1)NCc1ccccc1	EBV LMP1 NFkB 42 (no result: MITF TRPM1 inh)
O=C1C(=O)c2ccccc2-c2ccccc21	HIF-2a inh 98, Peg3 promoter 101, CF NFkB inh 83, EBV LMP1 NFkB 86, MITF TRPM1 inh 110
S=P1(Oc2ccccc2)Nc2ccccc2N1	none
C=CCCC1(CC(C)C)C(=O)NC(=S)NC1=O	none
Cc1ccccc1OP(=O)(Oc1ccccc1C)N1CCOCC1	none (no result: EBV LMP1 NFkB, MITF TRPM1 inh)
c1ccc(CCn2nnnc2CN2CCC(n3nnc4ccccc43)CC2)cc1	none
O=C1NC(=O)C(=Cc2ccc(-c3ccc(F)cc3O)o2)C(=O)N1	HIF-2a inh 48
O[C@@H]1CCCN2CCc3c([nH]c4ccccc34)[C@H]12	none (no result: MITF TRPM1 inh)
CC1(CCCc2ccc(N(CCCl)CCCl)cc2)NC(=O)NC1=O (stereo not given)	EBV LMP1 NFkB 48 (no result: MITF TRPM1 inh)
CCCCCCCCn1sccc1=O	none
CC1(C)C[C@H]2C=C(C=O)[C@]3(C=O)C[C@]3(C)[C@H]2C1	Peg3 promoter 105, CF NFkB inh 77, MITF TRPM1 inh 88
COC(=O)C1=C(c2ccc(F)cc2OCc2ccccc2)C[C@@H]2CC[C@H]1N2C(=O)NCc1ccccc1Br	none
Nc1cncc(C(=O)O)c1	EBV LMP1 NFkB 61!
CC(C)(CN)CC(=O)O	none
Oc1ccc(O)c2c1C1(Cl)C(Cl)=C(Cl)C2(Cl)C1(Cl)Cl	Peg3 promoter 61
COc1cccc(C)c1NC1=NCCO1	none (no result: MITF TRPM1 inh)
Cc1nc2c(=O)n(C)c(=O)nc-2n(C)n1	HIF-2a inh 81, Peg3 promoter 105, CF NFkB inh 77, EBV LMP1 NFkB 91, KKLEB cytotox -74, MITF TRPM1 inh 110
CC(C(=O)O)N(C(=O)c1ccccc1)c1ccc(F)c(Cl)c1 (stereo not given)	none
COc1ccc(-c2cc(-c3ccccc3)[n+](C)c(-c3ccccc3)c2)cc1	MITF TRPM1 inh 66
Clc1ccc(C(c2ccc(Cl)cc2)n2cc[n+](CC(OCc3ccc(Cl)cc3Cl)c3ccc(Cl)cc3Cl)c2)cc1 (stereo not given)	HIF-2a inh 97, Peg3 promoter 102, CF NFkB inh 56, MITF TRPM1 inh 103
O=C1NC(=O)C(=Cc2ccc(-c3ccc(S(=O)(=O)N4CCOCC4)cc3)o2)C(=O)N1	none
Cn1cccc1/C=C1\C(=O)NC(=O)N(Cc2ccco2)C1=O	none
CC(C)(C)n1nnnc1C(c1ccccc1)N1CCC2(CC1)C(=O)NCN2c1ccccc1 (stereo not given)	none (no result: EBV LMP1 NFkB, MITF TRPM1 inh)
Fc1cccc(-c2ccc3c(c2)CN(c2cccc(Cl)c2)Cc2cnnn2-3)c1	none (no result: EBV LMP1 NFkB, MITF TRPM1 inh)
CN(C)C(=O)On1c(-c2ccccc2)nc2ccc(Cl)cc21	none
COC(=O)c1cn(Cc2ccc(F)cc2)c2ccccc12	none (no result: MITF TRPM1 inh)
Cc1ccc(O)c(C)c1	none
O=P1(Oc2ccccc2)OCCCS1 (stereo not given)	none
O=C(O)CCCOc1ccc(Cl)cc1Cl	EBV LMP1 NFkB 59
CCOC(=O)[C@]12Cc3cc(Cl)ccc3[C@H]1N(C1CCCCC1)C(=O)c1cc(OC)ccc12	HIF-2a inh 89 (no result: Peg3 promoter, CF NFkB inh, EBV LMP1 NFkB, KKLEB cytotox, MITF TRPM1 inh)
COC(=O)C1C2c3ccccc3C(c3ccccc32)C1C(=O)OC (stereo not given)	none
Clc1ccc(COC(Cn2ccnc2)c2ccc(Cl)cc2Cl)cc1 (stereo not given)	none
CN1C(=O)/C(=C/C=C/c2ccco2)C(=O)NC1=S	none
COC(=O)C1(F)C(=O)NC(=O)NC1O (stereo not given)	none (no result: Peg3 promoter, CF NFkB inh, EBV LMP1 NFkB, KKLEB cytotox, MITF TRPM1 inh)
CNCC(O)c1cccc(OC(=O)c2ccccc2C)c1 (stereo not given)	none
COC(=O)C1=C(c2ccc(OC)c(OC)c2)C[C@@H]2CC[C@H]1N2C(=O)NCc1cc(C)oc1C(F)(F)F	none
CNC(=O)Oc1cccc(-c2cn3cc(Cl)ccc3n2)c1	none
COc1ccc(CN2Cc3cc(N4CCCCC4)ccc3-n3nncc3C2)cc1	none (no result: EBV LMP1 NFkB, MITF TRPM1 inh)
CC(=O)OC(C)(C)/C=C/C(=O)[C@](C)(O)C1[C@H](O)C[C@@]2(C)C3CC=C4C(C[C@H](O)C(=O)C4(C)C)[C@]3(C)C(=O)C[C@]12C (stereo not given in full)	HIF-2a inh 72, Peg3 promoter 104, CF NFkB inh 84, EBV LMP1 NFkB 43, KKLEB cytotox -89, MITF TRPM1 inh 91
CO[C@H]1C=CCCC=CC(=O)O[C@H]([C@H](C)C(=O)CCCC2CC(=O)NC(=O)C2)C(C)=C[C@@H](C)[C@@H]1O	none (no result: Peg3 promoter, CF NFkB inh, EBV LMP1 NFkB, KKLEB cytotox, MITF TRPM1 inh)
O=C1NC(=O)C(=Cc2ccc(-c3ccc(Cl)cc3)o2)C(=O)N1	Peg3 promoter 102, MITF TRPM1 inh 68
COC(=O)C1=C(c2ccc3ccccc3c2)C[C@@H]2CC[C@H]1N2C(=O)N1CCC(O)CC1	EBV LMP1 NFkB 85
O=C1NC(=O)N(c2ccccc2)C(=O)/C1=C/C=C/c1ccco1	MITF TRPM1 inh 95
